Experimental data published in PubChem BioAssay (Tox21).
Active and inactive are the calls of the source. Calls follow the shape of the dose curve; as a rule, active = well fitted curve in the direction sought with a large enough effect in the repeat runs; inconclusive = weak or mixed curves; inactive = flat fitted curve, though single readings scatter.

test: qHTS assay to test for compound auto fluorescence at 460 nm (blue) in HEK293 cell free culture (AID 720681); details: cell-free medium, autofluorescence 405/460 nm (blue); series mostly up to 91.3 µM; fluorescence, % of fluorescent control: at the top concentration
Description: U.S. Tox21 Program National Center for Advancing Translational Sciences [NCATS] NIH Chemical Genomics Center [NCGC] U.S. Environmental Protection Agency [EPA] National Institutes of Environmental Health Sciences [NIEHS] National Toxicology Program [NTP] U.S. Food and Drug Administration [FDA] Tox21 Assay Overview: Compound auto fluorescence often interferes with screening of the compound library against various biological targets and signaling pathways. Some of these compounds may have fluorophoric properties. Such properties may interfere with the assay outputs resulting in false positives and/or negatives. To decrease such complications and ensure the compound activities are relevant in terms of biological response, the Tox21 10K compound library was screened for auto fluorescence. From the fluorophores used as reporter signals in our screening assays, the auto fluorescence equivalencies of compounds against three fluorophores have been evaluated: Triamterene, Fluorescein and Rose Bengal sodium for blue, green and red fluorescence, respectively. The fluorescence intensities were measured using Excitation/Emission wavelengths at 405/460nm, 485/535nm and 540/590nm for blue, green and red labels, respectively. This assay includes the blue fluorescence data.
Tox21 Assay Protocol Summary: 5 uL of culture medium (DMEM containing 10% FBS) per well was dispensed into black wall/clear bottom 1536-well plates using a Multidrop Combi Dispenser (ThermoFisher Scientific, Waltham, MA). After 23 nL compound or DMSO vehicle was transferred into assay plate by a pintool work station (Kalypsys, San Diego, CA), fluorescence intensities in the assay plates were measured by an Envision (PerkinElmer, Shelton, CT) plate reader using three labels for measuring blue, green and red fluorescence at […] 460, 535 and 590nm respectively.
% is scaled to controls: 0 for no effect and ±100 for the full control effect; potency is read from the fitted curve at half-maximal effect.

Compound	fluorescence, % of fluorescent control	Potency
O=C(NC(=O)c1ccccc1Cl)Nc1ccc(OC(F)(F)F)cc1	0.0564% (inactive)	–
Oc1ccc([C@H]2CNCc3c2ccc(O)c3O)cc1O	0.828% [at 46 µM] (inactive)	–
Cc1ccccc1OP(=O)(Oc1ccccc1C)Oc1ccccc1C	-0.108% (inactive)	–
CN	-0.0539% [at 95.7 µM] (inactive)	–
CC(C)=CCN1CC[C@@]2(C)c3cc(O)ccc3C[C@@H]1[C@@H]2C	-0.13% (inactive)	–
CO/N=C(\C(=O)OC)c1ccccc1CO/N=C(\C)c1cccc(C(F)(F)F)c1	-0.115% (inactive)	–
O=C(O)[C@H](O)[C@@H](O)C(=O)O	0.0216% (inactive)	–
N#Cc1c2ccccc2cc2ccccc12	–	2510 nM (active)
CC(C)(C)c1ccc(OP(=O)(Oc2ccccc2)Oc2ccccc2)cc1	-0.0343% (inactive)	–
Oc1ccc2[nH]cc(CCCCN3CC=C(c4ccccc4)CC3)c2c1	-0.078% [at 46 µM] (inactive)	–
CSC(C)(C)/C=N/O	0.292% (inactive)	–
CC(Cl)CCl (stereo not given)	0.124% (inactive)	–
O=S1OCC2C(CO1)C1(Cl)C(Cl)=C(Cl)C2(Cl)C1(Cl)Cl (stereo not given)	–	inactive
CC1CN1 (stereo not given)	0.0778% (inactive)	–
Oc1ccc(Cl)c(Cl)c1	-0.284% (inactive)	–
CNC(C)(C)Cc1ccccc1	-0.0376% [at 18.6 µM] (inactive)	–
FC(F)C(F)(F)OCC(Cn1cncn1)c1ccc(Cl)cc1Cl (stereo not given)	-0.163% (inactive)	–
O=NN(CCO)CCO	-0.0684% (inactive)	–
CC[C@]1(O)CC[C@H]2[C@@H]3CCC4=CCCC[C@@H]4[C@H]3CC[C@@]21C	-0.079% [at 46 µM] (inactive)	–
CC(=O)[O-].CC(=O)[O-].O.O.[Zn+2]	-0.043% (inactive)	–

Compound	fluorescence, % of fluorescent control	Potency
O=c1[nH]c(Cl)c(Cl)cc1Cl	0.0815% (inactive)	–
Cc1ccc2cc3c(ccc4ccccc43)c3c2c1CC3	0.328% [at 46 µM] (inactive)	–
CCCCCCCc1ccc(O)cc1	-0.0326% (inactive)	–
COc1c2c(cc3c1OCO3)CCN(C)C2	0.395% [at 18.6 µM] (inactive)	–
O=S(=O)(O)F	-0.351% [at 95.7 µM] (inactive)	–
ClSC(Cl)(Cl)Cl	-0.0538% (inactive)	–
c1ccc(N=NNc2ccccc2)cc1	–	inactive
CCN(CC)CCN1C(=O)CN=C(c2ccccc2F)c2cc(Cl)ccc21	-0.119% [at 46 µM] (inactive)	–
COC(=O)c1ccccc1S(=O)(=O)NC(=O)Nc1nc(C)nc(OC)n1	0.0334% (inactive)	–
Cc1cccc(Cc2cnc[nH]2)c1C	-0.005% [at 46 µM] (inactive)	–
CC(=O)[O-].CC(=O)[O-].O.O.O.[Pb+2]	-0.149% (inactive)	–
Clc1ccc(C(c2ccc(Cl)cc2)C(Cl)Cl)cc1	–	inactive
O.O.O.O.O.O.O.O=S(=O)([O-])[O-].[Co+2]	–	inactive
CCC(C)Br (stereo not given)	-0.131% [at 95.7 µM] (inactive)	–
CCC(C)Nc1c([N+](=O)[O-])cc(C(C)(C)C)cc1[N+](=O)[O-] (stereo not given)	0.0096% (inactive)	–
S=C=NCCc1ccccc1	0.724% (inactive)	–
COc1ccc2c(c1OC)C(=O)O[C@@H]2[C@H]1c2cc3c(cc2CCN1C)OCO3	0.537% (inactive)	–
CC(=O)O.CC(=O)O.CC(=O)O.CC(=O)O.CC(=O)O.CC(=O)O.CC(=O)O.O.O.[Cr].[Cr].[Cr]	-0.0752% (inactive)	–
CCN(CC)Cc1nccn1-c1ccc([N+](=O)[O-])cc1C(=O)c1ccccc1Cl	0% [at 46 µM] (inactive)	–
CCCCCCCCCCCCCCn1cc[n+](C)c1	–	inactive
